Only some compounds are listed: those with a hit (about 2.4% of all), similar ones and a draw of the others.
Cruzain inh noDet: qHTS Assay for Promiscuous and Specific Inhibitors of Cruzain (without detergent); Cruzipain (Trypanosoma cruzi), P25779; purified cruzain, Z-FR-AMC fluorescence, no detergent; Potency, µM, actives largely listed as inhibitors; 2.3% of 200,000 active; note: nearly all actives have a fitted effect of over 40% in size
Target sequence (P25779 123-467 limits assumed): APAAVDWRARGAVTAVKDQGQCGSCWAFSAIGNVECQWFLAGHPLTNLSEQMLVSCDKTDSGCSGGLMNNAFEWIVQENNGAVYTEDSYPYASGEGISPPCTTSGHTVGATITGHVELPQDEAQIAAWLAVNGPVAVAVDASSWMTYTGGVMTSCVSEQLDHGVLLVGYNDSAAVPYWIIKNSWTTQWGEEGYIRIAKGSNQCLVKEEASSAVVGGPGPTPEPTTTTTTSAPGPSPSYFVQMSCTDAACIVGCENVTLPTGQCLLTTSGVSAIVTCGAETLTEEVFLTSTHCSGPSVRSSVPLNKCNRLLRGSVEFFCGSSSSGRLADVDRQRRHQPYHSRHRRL
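Detergent-free condition (0.00005% Triton X-100) in acetate buffer pH 5.5 with DTT. 1.5 nM enzyme and compound were pre-mixed 15 min, then 2 uM Z-FR-AMC substrate added; reaction progress from fluorescence change between first and third reads (60 s).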
Cruzain Triton: qHTS Assay for Promiscuous and Specific Inhibitors of Cruzain (with detergent) | Potency, µM, most hits filed as inhibitors | AID 1478, 2009 | purified cruzain, Z-FR-AMC fluorescence, 0.01% Triton | 0.43% of 200,000 active; note: nearly all actives have a fitted effect of over 40% in size
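Cysteine protease activity tested under reducing, mildly acidic conditions (100 mM sodium acetate pH 5.5, 5 mM DTT) plus 0.01% Triton X-100. Cruzain 1.5 nM; substrate Z-FR-AMC 2 uM; 15 min compound preincubation at room temperature.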
Each line names hits and unclear results; the compound was inactive in the other large screens; ! = a repeat was not active. Calls come from the whole dose curve; as a rule, active = well fitted curve in the direction sought with a large enough effect; inconclusive = small, poorly fitted or top-dose-only effect, or another doubt; inactive = no such curve, though single readings can be large; an effect the other way counts as inactive or inconclusive.

Cc1cc(C)c(S(=O)(=O)NCC(c2ccc(N(C)C)cc2)N2CCc3ccccc32)c(C)c1 (configuration not stated)	Cruzain inh noDet 20µM
CCOc1ccccc1N1Cc2ccccc2C1	Cruzain inh noDet inconclusive
Cc1ccc(-n2nc(C)c3c(C(=O)NCc4ccc(F)cc4)cc(C)nc32)cc1	none
Cc1cc(O)c(C(C)C)cc1Cl	none
COc1cc2nc(NC(=O)c3ccc(S(=O)(=O)N4CCCC4)cc3)sc2cc1OC	none
CCc1ccc(C2c3c(-c4cc(C)ccc4O)n[nH]c3C(=O)N2Cc2cccnc2)cc1 (configuration not stated)	none
CC(=O)c1ccc(-c2cccc(-c3cc(=O)oc4ccc(C(C)(C)C)cc34)c2)cc1	Cruzain inh noDet 28µM
COc1cccc(OCCCCn2c(-c3ccc(Cl)cc3)nc3ccccc3c2=O)c1	none
COc1ccc(NC(=O)C2CCN(S(=O)(=O)c3c(C)noc3/C=C/c3ccco3)CC2)cc1	none
CCOC(=O)c1c(NC(=O)COc2ccccc2Br)sc2c1CCCCC2	none
Cc1ccc2nc3c(cc(C(=O)NCc4cccnc4)c(=N)n3C(C)C)c(=O)n2c1	Cruzain inh noDet inconclusive, Cruzain Triton 32µM
CN(C)c1ccc(C(=S)N2CCCCCC2)cc1	Cruzain inh noDet 6.31µM, Cruzain Triton 14.1µM
COc1ccc(CNC(=O)C(=O)NCC(c2ccco2)S(=O)(=O)c2ccc(Cl)cc2)cc1 (configuration not stated)	none
O=C(O)c1c(C(=O)O)c2ccccc2[nH]c1=O	none
Cc1snc2sc(C(=O)c3ccc(Br)cc3)c(N)c12	Cruzain inh noDet 16µM, Cruzain Triton 20µM
c1ccc2c(CSc3nnc(-c4ccncc4)o3)cccc2c1	none
Cc1cc(-c2nnc(SCC(=O)c3ccc(Cl)cc3)o2)no1	Cruzain inh noDet 25µM
COC(=O)Cn1c(=NC(=O)c2ccc(Cl)s2)sc2cc(F)ccc21	Cruzain inh noDet 25µM
Cc1ccc2nc(/C(C#N)=C/c3cccc(Br)c3)[nH]c2c1	Cruzain inh noDet 20µM
COC(=O)c1oc2ccc(Br)cc2c1NC(=O)c1ccccc1	Cruzain inh noDet 13µM
CN(c1ccccc1)S(=O)(=O)c1ccc(NC(=O)c2ccc(-c3ccccc3)cc2)cc1	Cruzain inh noDet 25µM
CCOC(=O)C(Cc1ccccc1)C(=O)Nc1ccc(NC(=O)C(Cc2ccccc2)C(=O)OCC)cc1 (configuration not stated)	Cruzain inh noDet 7.9µM
COc1nc(N2CCCCCC2)nc(N2CCCCCC2)n1	none
O=c1oc2ccccc2cc1-c1csc(NN=C2CCCCC2)n1	Cruzain inh noDet 20µM
COc1cc2c3cc1Oc1cc(ccc1O)C[C@@H]1c4c(cc(OC)c(O)c4Oc4ccc(cc4)C[C@H]3[N+](C)(C)CC2)CC[N+]1(C)C	none
COC(=O)c1ccccc1NC(=O)c1cc(C)nc2c1c(C)nn2-c1ccc(C)cc1	none
Cc1ccc(C)c(NC(=O)C(Sc2ncnc3ccccc23)c2ccccc2)c1 (configuration not stated)	none
CCOC(=O)c1cnc2c(ccc3ccccc32)c1Nc1cccc(Cl)c1	none
O=c1c(-c2cccs2)nc2cnc(N3CCNCC3)nc2n1Cc1cccs1	none
COC(=O)c1ccccc1NC(=O)c1c(C)oc2ncn(C)c(=O)c12	none
O=C(NNc1nc2ccc(Cl)cc2s1)c1cc(-c2cccs2)nc2ccccc12	Cruzain inh noDet 7.9µM
O=c1c(-c2cccs2)nc2cnc(Oc3ccccc3)nc2n1Cc1cccs1	Cruzain inh noDet inconclusive
COc1cccc2sc(N(Cc3cccnc3)C(=O)c3ccc4c(c3)OCCO4)nc12	Cruzain inh noDet inconclusive
Cc1nn(-c2ccccc2)c(C)c1/C=N/Nc1nc2ccccc2[nH]1	Cruzain inh noDet 25µM, Cruzain Triton inconclusive
Cc1nnc2c(N3CCN(c4ccccc4F)CC3)nc3ccc(C(=O)c4ccccc4)cc3n12	none
CC1CCCCC12NC(=O)N(CC(=O)Nc1sc3c(c1C(N)=O)CCC3)C2=O (configuration not stated)	none
NC(N)=Nc1nc(CSCC/C(N)=N/S(N)(=O)=O)cs1	Cruzain inh noDet 10µM!
Cc1ccc(NC(=O)N2CC3CCCN3c3ccccc32)cc1Cl (configuration not stated)	Cruzain inh noDet 32µM
Cc1ccc(CN2CCSc3ccc(C(=O)N4CCN(c5ccc(Cl)cc5)CC4)cc32)cc1	Cruzain inh noDet inconclusive
Cc1nc(N)sc1-c1csc(NCc2ccccc2)n1	Cruzain inh noDet 31.6µM
C/C=C/C(=O)C[C@H]1CC[C@@H](C)[C@@H](CCO)O1	none
c1ccc(-c2ccc(C3=Nn4c(nnc4-c4cc(-c5ccccc5)n[nH]4)SC3)cc2)cc1	Cruzain inh noDet 3.16µM
CCSc1nc2c(c(=O)[nH]c(=O)n2C)n1CC(O)COc1ccc(Cl)cc1 (configuration not stated)	none
CC(=O)c1cccc(NC(=O)Cn2c(=O)c(CNc3ccc(C)cc3)cc3cc4c(cc32)OCCO4)c1	Cruzain inh noDet inconclusive
COc1ccc(OC)c(NC(=O)Cc2c(C)n(C(=O)c3ccc(Cl)cc3)c3ccc(OC)cc23)c1	none
CC(C)c1ccc(Nc2nc3ccc(C(=O)c4ccccc4)cc3n3cnnc23)cc1	none
O=c1[nH]c(CN2CCN(c3ccccc3)CC2)nc2scc(-c3ccccc3)c12	Cruzain inh noDet inconclusive
Cc1ccn2cc(CCNS(=O)(=O)c3ccc4c(c3)OCCO4)nc2c1	none
O=C(CSc1nc(Cc2ccccc2)nc2ccccc12)Nc1nc2c(s1)CCCC2	Cruzain inh noDet 25µM
CCC(C(=O)C(C)C(O)C(C)CCc1ccc(C)c(O)c1C(=O)O)C1OC(CC)(C2CC[C@@](O)(CC)C(C)O2)CC1C (some centres not stated)	Cruzain inh noDet inconclusive
COC(=O)c1nnc(N[C@@H](Cc2c[nH]c3ccccc23)C(=O)OC)nc1C(=O)OC	none
Cc1ccc(/C=C(\NC(=O)c2ccccc2)C(=O)OCc2ccccc2)cc1	Cruzain inh noDet inconclusive, Cruzain Triton 7.94µM
Cc1ccc(N=Cc2nc(-c3ccco3)oc2O)cc1	none
CC(C)c1ccc(C2N3CC4([N+](=O)[O-])CN2CC([N+](=O)[O-])(C3)C4(C)C)cc1 (configuration not stated)	Cruzain inh noDet 10µM
Cc1cccc2cc(CN(Cc3cccs3)Cc3nnnn3Cc3ccccc3)c(=O)[nH]c12	none
O=S(=O)(c1ccc(-c2csc(=Nc3ccc(F)cc3)n2CCCCCCO)cc1)N1CCCC1	Cruzain inh noDet inconclusive
Cc1ccc(-n2nnnc2SCc2nc3sc(C)c(C)c3c(=O)[nH]2)cc1	Cruzain inh noDet inconclusive
CCc1ccc(CN(Cc2ccco2)c2cnc(S(C)(=O)=O)nc2C(=O)Nc2ccc(C)c(Cl)c2)cc1	Cruzain inh noDet inconclusive
COc1ccc2cc(C(=O)NCc3ccc4c(c3)CCN4C(=O)c3ccc(F)cc3)[nH]c2c1	Cruzain inh noDet 25.1µM
CCn1c(=N)c(C(=O)NC2CCCC2)cc2c(=O)n3ccccc3nc21	none
CC1(C)N=C(N)NC(Nc2cccc(Br)c2)=N1	none
O=C(NC1CCCC1)C(c1ccsc1)N(C(=O)Cc1cccs1)c1ccccc1 (configuration not stated)	Cruzain inh noDet 10µM
CCc1cc2c(-c3ccccc3)cc(=O)oc2cc1OC(=O)c1cccs1	none
O=C(CN1CCN(S(=O)(=O)c2cc(Cl)ccc2Cl)CC1)Nc1cccc(F)c1	none
CN(CC(=O)Nc1ccc(F)cc1F)S(=O)(=O)c1ccc(C(=O)N2CCOCC2)s1	none
COc1ccccc1-c1nn2c(-c3ccccc3Cl)nnc2s1	none

Assay outcomes from PubChem.
